Assay outcomes from PubChem.
Sfp PPTase inh: blocks B. subtilis Sfp PPTase activity. Q9F4F7. Biochemical Sfp PPTase activity, qHTS. Potency, µM, actives largely listed as inhibitors. hit rate 3.5% among 310,000. AID 1490;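 note: the enzyme is Sfp with the accession as filed and its product quenches rhodamine fluorescence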
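Compounds were incubated with enzyme (final 15 nM) for 15 min at room temperature before substrate addition started the reaction. Fluorescence at 525 nm excitation, 598 nm emission was recorded immediately and after 30 minutes.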
CCT chaperon mod: cytosolic chaperonin activity modulation; purified chaperonin ATPase assay, HTRF ADP detection, 30 min; activity change, % (no concentration beside the values), hits read low; hit rate 0.3% among 360,000; in the data active = activity change below about -30%
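TRiC (40 or 20 nM final, by batch activity) in 30 mM Tris pH 7.4, 100 mM KCl, 5 mM MgCl2, 1 mM DTT was treated with compound at 76 uM single dose, then 10 uM ATP, 30 min at 37 °C. ADP was read by HTRF Transcreener.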
PLK1 PBD block: inhibitors of human PLK1 polo-box domain binding. AID 720504. hit rate 2.8% among 360,000. Potency, µM, actives largely listed as inhibitors. Plk1 PBD binding of FITC phosphopeptide, fluorescence polarization; note: series mostly up to about 57 µM; nearly all actives have a fitted effect of over 65% in size
Target sequence (P53350 whole entry, looked up, the tested form may be a part): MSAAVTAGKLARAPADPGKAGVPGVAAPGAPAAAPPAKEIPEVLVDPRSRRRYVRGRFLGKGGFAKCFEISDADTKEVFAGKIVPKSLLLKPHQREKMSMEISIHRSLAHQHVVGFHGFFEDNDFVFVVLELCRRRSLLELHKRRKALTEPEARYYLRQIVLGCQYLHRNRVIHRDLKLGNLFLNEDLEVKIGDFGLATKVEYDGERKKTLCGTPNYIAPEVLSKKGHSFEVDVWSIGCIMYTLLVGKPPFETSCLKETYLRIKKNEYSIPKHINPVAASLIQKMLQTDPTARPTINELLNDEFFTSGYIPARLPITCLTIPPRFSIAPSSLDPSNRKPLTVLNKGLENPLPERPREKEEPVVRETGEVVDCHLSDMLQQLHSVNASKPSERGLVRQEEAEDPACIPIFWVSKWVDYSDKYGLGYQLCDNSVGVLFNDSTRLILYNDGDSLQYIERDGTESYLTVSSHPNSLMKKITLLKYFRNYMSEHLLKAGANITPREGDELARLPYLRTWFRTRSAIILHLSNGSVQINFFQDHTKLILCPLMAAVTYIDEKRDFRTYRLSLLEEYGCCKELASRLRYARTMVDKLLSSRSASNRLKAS
VDR inhibitor: vitamin D3 receptor (human) inhibition. P11473. VDR-SRC2-3 peptide fluorescence polarization, 2 h. Potency, µM, usual class: inhibitors. hit rate 0.93% among 400,000
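Two reagent solutions held at 4 deg C in the dark were dispensed, compounds pinned at 23 nl, and the mixture incubated 2 h at room temperature. Read-out: fluorescence polarization of VDR–SRC2-3 peptide binding.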
G9a block: inhibitors of human histone lysine methyltransferase G9a | G9a H3K9 monomethylation, AlphaScreen, 2 h | Potency, µM (series often up to 102 µM), usual class: inhibitors | hit rate 8.8% among 350,000 | AID 504332 | Q96KQ7; note: nearly all actives have a fitted effect of over 75% in size
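G9a (20 nM) was preincubated 15 min with compound, then reacted 2 h at room temperature with 500 nM biotin-H3K9 peptide and 20 µM SAM. Monomethyl-H3K9 detected by AlphaScreen using anti-H3K9me1 antibody.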
MmCpn inh: inhibitors of Methanococcus maripaludis chaperonin TRiC (MmCpn); purified Mm-Cpn ATPase, ADP Transcreener TR-FRET; Potency, µM (titrated, usually from 76.9 µM), most hits filed as inhibitors; hit rate 0.031% among 330,000; note: nearly all actives have a fitted effect of over 80% in size
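ATPase turnover read by TR-FRET ADP competition (Eu cryptate antibody/ADP-d2, 665/590 nm): 10uM ATP final, 25nM Mm-CPN final, 30 min 37degC after 10-min compound preincubation, pH 7.4 Tris/KCl/MgCl2/DTT buffer.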
Each line names hits and unclear results; the compound was inactive in the other large screens; ! = not active in a repeat. This is a sample that favours compounds with a hit; in the whole collection about 10% have one here. Unless noted, calls come from the whole dose curve; as a rule, active = well fitted curve in the direction sought with a large enough effect; inconclusive = small, poorly fitted or top-dose-only effect, or another doubt; inactive = no such curve, though single readings can be large; an effect the other way counts as inactive or inconclusive.

O=S(=O)(c1ccccc1)c1nc(-c2ccccc2)oc1N1CCCCC1	Sfp PPTase inh inconclusive, VDR inhibitor inconclusive, G9a block 22µM
Cc1ccc(-c2c[n+](CC(=O)Nc3nc(-c4ccc(F)cc4)cs3)c3n2CCC3)cc1	Sfp PPTase inh inconclusive, G9a block 45µM
CCCC(=O)Nc1sc(C)c(C)c1C#N	PLK1 PBD block 21.2µM, G9a block 44.7µM
CS(=O)(=O)Nc1cccc(-c2ccc3ncnc(NCc4cccs4)c3c2)c1	none (no result: CCT chaperon mod, PLK1 PBD block, MmCpn inh)
CC1CCN(S(=O)(=O)c2ccc(NC(=O)CN3CCN(c4ccccc4)CC3)cc2)CC1	G9a block inconclusive
Nc1nc(CN2CCN(c3ccccc3)CC2)nc(N2CCCc3ccccc32)n1	G9a block 50µM
CCc1ccccc1NC(=O)CN(Cc1ccccc1)S(=O)(=O)c1ccc2nc(C)sc2c1	none (no result: Sfp PPTase inh, CCT chaperon mod, PLK1 PBD block, MmCpn inh)
C=C1c2ccccc2NC(=S)N1Cc1ccc2c(c1)OCO2	PLK1 PBD block inconclusive, G9a block 32µM
CCN1CCN(C(=O)c2ccc3c(c2)N(Cc2cc(C)ccc2C)C(=O)c2ccccc2S3(=O)=O)CC1	none (no result: Sfp PPTase inh, CCT chaperon mod, PLK1 PBD block, MmCpn inh)
O=C1NCCCC2c3cc(O)c4ccccc4c3OC12N1CCCCC1 (stereo not drawn)	Sfp PPTase inh 20µM, G9a block 3.5µM (no result: CCT chaperon mod, PLK1 PBD block, VDR inhibitor)
O=C(CCCOc1ccccc1)Nc1cc(S(=O)(=O)N2CCOCC2)ccc1N1CCOCC1	none (no result: Sfp PPTase inh)
CCOC(=O)c1c(NC(=O)COc2ccccc2)sc2c1CC(C)(C)NC2(C)C	none
Cc1ccc(S(=O)(=O)N(C)CCCC(=O)N2CCOCC2)cc1	none
Cc1nc2ccccn2c1-c1csc(NCc2ccco2)n1	Sfp PPTase inh inconclusive, G9a block 8.9µM
Cc1ccccc1C(=O)Nc1cccc(-c2cn3cccnc3n2)c1	none (no result: Sfp PPTase inh, CCT chaperon mod, PLK1 PBD block, MmCpn inh)
O=C(Oc1ccc(F)cc1)c1nc(SCc2ccccc2F)ncc1Cl	none (no result: Sfp PPTase inh, CCT chaperon mod, PLK1 PBD block, MmCpn inh)
COc1ccc(NC2CCCN(C(=O)COc3ccc(C(C)=O)cc3)C2)cc1 (stereo not drawn)	none (no result: Sfp PPTase inh, VDR inhibitor, G9a block, MmCpn inh)
CCN(CC)S(=O)(=O)c1ccc2c(c1)N(CC(=O)N1CCN(c3cccc(Cl)c3)CC1)C(=O)CO2	none (no result: Sfp PPTase inh, CCT chaperon mod, PLK1 PBD block, MmCpn inh)
CCN(CC)CCC(=O)c1ccc(F)cc1	PLK1 PBD block 11µM, G9a block 40µM
CC(=O)c1ccc(OCC(O)CN2CCN(Cc3ccc4c(c3)OCO4)CC2)cc1 (stereo not drawn)	Sfp PPTase inh 89µM!, PLK1 PBD block 27µM, VDR inhibitor inconclusive, G9a block inconclusive
Cc1ccc(N(Cc2cccs2)C(=O)c2ccc(OC(C)C)cc2)cc1	none (no result: Sfp PPTase inh, CCT chaperon mod, PLK1 PBD block, MmCpn inh)
COc1ccc(-c2noc(-c3ccc(NC4CCCC4)c([N+](=O)[O-])c3)n2)cc1OC	G9a block inconclusive (no result: Sfp PPTase inh, CCT chaperon mod, PLK1 PBD block, MmCpn inh)
Cc1cc(C)nc(SCC(=O)NC2CCCC2)n1	none
CCCN1C(=O)C(NC(C)=O)c2ccccc21 (stereo not drawn)	G9a block 40µM
O=[N+]([O-])c1cc(/C=N/O)ccc1Sc1ccccc1	Sfp PPTase inh 71µM, G9a block inconclusive
C=CCNC(=S)Nc1cc(C)ccn1	G9a block 1.6µM
COc1ccc2cc(C(=O)CS(=O)(=O)c3ccccc3)c(=O)oc2c1	none
Cc1ccc(S(=O)(=O)c2nc(-c3ccccc3)oc2N2CCCC2)cc1	VDR inhibitor inconclusive, G9a block 1.3µM (no result: Sfp PPTase inh)
COc1cccc(N2CCN(S(=O)(=O)c3ccc(-c4ccno4)cc3OC)CC2)c1	none (no result: Sfp PPTase inh, CCT chaperon mod, PLK1 PBD block, MmCpn inh)
O=C(/C=C/c1ccc(Br)cc1)NC(=S)N1CCOCC1	G9a block 71µM
O=C1CS(=O)(=O)N(Cc2cccc(F)c2)c2ccc(Br)cc21	none (no result: Sfp PPTase inh)
CCCCn1c(O)c(N=Nc2ccccn2)c2ccccc21	Sfp PPTase inh inconclusive
CC(CNC(=O)C1CCN(S(=O)(=O)c2ccc3c(ccn3C)c2)CC1)c1ccccc1 (stereo not drawn)	none (no result: Sfp PPTase inh, CCT chaperon mod, PLK1 PBD block, MmCpn inh)
COc1cc(CCC(=O)NCc2ccc(S(N)(=O)=O)cc2)cc(OC)c1OC	CCT chaperon mod -93.6
COc1ccc(Cn2ccnc2SCC(=O)Nc2ccccc2OC)cc1	G9a block 44.7µM
C(=N\Nc1ccccc1)/c1ccc(N2CCOCC2)cc1	G9a block 4µM
C(=C\c1ccco1)/c1ccc2ccccc2n1	Sfp PPTase inh 50.1µM (no result: G9a block)
Cc1ccccc1C(OCC(O)CN1CCN(CCO)CC1)c1ccccc1 (stereo not drawn)	Sfp PPTase inh inconclusive, G9a block 7.9µM
